ATG4B inhibitor – inhibitors of human ATG4B cysteine protease. AID 504462. actives 0.51% (n = 340,000). ATG4B cleavage of LC3-PLA2, NBD-HPC fluorescence, 1 h. inhibition, % at 8.33 µM. Q9Y4P1; in the data active = inhibition above about 40%
Target sequence (Q9Y4P1 whole entry, looked up): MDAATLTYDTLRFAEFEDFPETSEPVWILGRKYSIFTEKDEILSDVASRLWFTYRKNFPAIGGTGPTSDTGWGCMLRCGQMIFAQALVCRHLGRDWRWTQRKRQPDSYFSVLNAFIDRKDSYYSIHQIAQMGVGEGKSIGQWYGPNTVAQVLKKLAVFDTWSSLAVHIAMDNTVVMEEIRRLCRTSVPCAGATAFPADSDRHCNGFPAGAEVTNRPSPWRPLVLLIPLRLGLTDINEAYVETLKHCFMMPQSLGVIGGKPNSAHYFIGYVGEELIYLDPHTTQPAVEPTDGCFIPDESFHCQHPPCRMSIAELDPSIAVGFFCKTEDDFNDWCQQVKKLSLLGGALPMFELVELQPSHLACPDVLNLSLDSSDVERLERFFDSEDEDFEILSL
CHRM1 antagonist – human CHRM1 antagonism; inhibition, % at 3 µM; actives 1.3% (n = 360,000); AID 588852; CHO-K1 hM1, Fluo-8 calcium fluorescence, ACh EC80 antagonist;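 active = percent inhibition above its own plate's cutoff, namely the mean of that plate's compound wells plus 3 SD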;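 note: peak over basal fluorescence ratio during 140 s after agonist addition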
M1 PAM – positive allosteric modulators of human M1 muscarinic receptor | activation, % at 3 µM | CHO-K1 hM1, Fluo-8 calcium fluorescence, ACh EC20; 0% = ACh EC20, 100% = maximal ACh | actives 0.088% (n = 360,000) | P11229 | AID 588819; in the data active = activation above about 19%, passing the limit was not always enough
SKN-1 inh – blocks SKN-1 activity in C. elegans; AID 624304; inhibition, % at 21.8 µM; actives 0.49% (n = 360,000); C. elegans VP596 Pgst-4::GFP/RFP ratio, acrylamide-induced, 24 h;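 active = interference check ratio from 0.5 to 1.5 plus GFP to RFP signal ratio inhibition reaching or exceeding a fixed threshold, cut at about 30% in these data, passing the limit was not always enough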
M1 ag – activates human CHRM1 receptor | activation, % at 3 µM | P11229 | CHO-K1 hM1, Fluo-8 calcium fluorescence, agonist mode; 0% DMSO, 100% acetylcholine EC100 | actives 0.33% (n = 360,000);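 active = activation above the run's mean compound activation plus 3 SD, cut at about 16% in these data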;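 note: peak over basal fluorescence ratio within a 140 s kinetic read after compound addition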
Myeloid diff MLP – compounds promoting myeloid differentiation; ER-HoxA9 myeloid progenitors, lysozyme-GFP differentiation, flow cytometry; calls only at 10 µM; actives 1% (n = 360,000);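 active = normalized GFP-positive differentiation at or above the plate's own cutoff, the solvent-only control mean plus 3 SD; inconclusive = no clear call, values can overlap the other calls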;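 note: cells exposed to compound for four days before flow analysis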
Hits are given with their value; i = inactive; ? = inconclusive; nt = no result given; + = active, no number. Most compounds without a hit are left out; they make up all but 3.5% or so of the library.

SMILES	ATG4B inhibitor	CHRM1 antagonist	M1 PAM	SKN-1 inh	M1 ag	Myeloid diff MLP
NC(=O)COC(=O)c1c2c(nc3ccccc13)CCC2	i	i	i	i	i	i
O=C(Nc1ncccc1O)c1ccc(Oc2ccccc2)cc1	i	i	i	i	i	i
CCOC(=O)C1(C#N)C(=O)CSC1=Nc1ccccc1Cl (stereo not drawn)	nt	i	i	i	i	i
COc1cc(S(=O)(=O)N2CCN(C(=O)c3ccco3)CC2)c(OC)cc1C	i	78	i	i	i	i
N#Cc1ccc(-c2nc3ccc(Br)cn3c2Cc2ccccc2C(F)(F)F)cc1	nt	i	i	i	i	i
COc1ccc(C2C3=C(COC3=O)Oc3cc4c(cc32)OCO4)cc1OC (stereo not drawn)	i	i	28.5	i	i	?
COc1ccc(CN2C(=O)c3ccccc3C2c2nnnn2-c2ccc3c(c2)OCCO3)cc1 (stereo not drawn)	nt	nt	nt	i	nt	i
Cc1cc2c3c([nH]c2cc1S(=O)(=O)NCc1ccc(CN2CCCCCC2)o1)CCCC3=O	i	84.6	i	i	i	i
Cc1ccc(S(=O)(=O)NNc2ccccc2)cc1	i	i	i	i	i	i
CC1(c2ccc(OC(F)F)cc2)NC(=O)N(CC(=O)Nc2cccc(F)c2)C1=O (stereo not drawn)	i	40.4	i	i	44.5	i
NC(=O)c1ccc(SCC(=O)OCC(=O)NCc2ccco2)c([N+](=O)[O-])c1	i	i	i	i	i	i
Cc1ccccc1N1CCN(CCCN2C(=O)CC(=C(c3ccccc3)c3ccccc3)C2=O)CC1	i	95.2	i	i	i	i
Cc1ccc(-c2noc(CNc3ccccc3)n2)cc1	i	i	i	i	i	nt
C[N+]1(CC#CC(O)(c2ccccc2)c2ccccc2)CCCC1	i	99.6	i	i	i	i
COc1cc(CN2CCN(C(O)(c3ccccc3)c3ccccc3)CC2)cc(OC)c1OC	i	62	i	i	i	i
CC(C)[C@H](CN1CCC[C@H]1CN1C(N)=NC[C@@H]1Cc1ccccc1)N1C[C@@H](Cc2ccccc2)N(CCc2ccc(Cl)c(Cl)c2)C1=N	i	i	i	i	i	i
O=C(CCN1CCN(S(=O)(=O)c2ccc(Cl)cc2)CC1)Nc1ccccc1F	i	i	i	i	i	i
O=[N+]([O-])c1cccc(-c2c(-c3ccccc3)ncc3cc(F)ccc23)c1	i	i	i	37	i	i
Cc1c(C(=O)NC(=S)Nc2ccc(NC(=O)c3cccs3)cc2)cccc1[N+](=O)[O-]	i	33.2	i	i	i	i
CCNc1ccc(Br)cc(C(=O)/C=C/c2ccc(Cl)cc2)c1=O	i	i	i	i	i	i
COc1ccc(C(=O)/C=C2\C(=O)Nc3ccc(Br)cc32)cc1	i	i	i	i	19	?
CCC(C(=O)n1cccc1C#N)c1ccccc1C (stereo not drawn)	i	i	i	i	i	i
O=C(CN1CCN(S(=O)(=O)c2ccccc2)CC1)Nc1ccccc1C(=O)NC1CC1	i	i	i	i	i	i
CC(C)N(CCNC(=O)c1ccc(CS(=O)(=O)c2c(Cl)cccc2Cl)o1)Cc1ccccc1	i	44.9	i	i	i	i
COc1cccc(NC(=O)COC(=O)c2c3c(nc4ccccc24)CCC(C)C3)c1 (stereo not drawn)	i	48	i	i	i	i
Cc1[nH]nc2c1C(c1ccc(OC(=O)c3ccco3)cc1)C(C#N)=C(N)O2 (stereo not drawn)	54.2	i	i	i	i	i
Cc1ccc2nc3n(c(=O)c2c1)CCCCC3	i	19	i	i	i	i

Source: PubChem (several laboratories)
